# Values joined by “and” are separate entries in the source; they are usually repeats but may differ in a detail not shown here. Equal values may be shown once. A structure can be active in one record and inactive in another. Active and inactive are the calls of the source. How the source made its calls: active means hit-call score of the fitted dose curve at least 0.9, where 1 is the maximum; inactive means score below 0.9.
# Read-out: Human Leukocyte Antigen - DR isotype (HLADR), HLA-DRA (gene 3122)
# Experiment: BSK_3C_HLADR: BioMAP Diversity Plus: 3C Assay for Human Leukocyte Antigen - DR isotype (HLADR) Biomarker Activity (AID 2283019)
# Settings: primary human endothelial cells (HUVEC); actives raise or lower the signal
# Experimental: BSK_3C is a cell-based, multiplexed-readout assay that uses umbilical vein endothelium, a human vascular primary cell, with measurements taken at 24 hours after chemical dosing in a 96-well plate.BSK_3C_HLADR is an assay component measured in the BSK_3C assay. It measures HLA-DR antibody related to regulation of gene expression using ELISA technology.Data from the assay component BSK_3C_HLADR was analyzed into 1 assay endpoint. This assay endpoint, BSK_3C_HLADR, was analyzed with bidirectional fitting relative to DMSO as the negative control and baseline of activity. Using a type of binding reporter, gain or loss-of-signal activity can be used to understand changes in the signaling as they relate to the gene HLA-DRA. Furthermore, this assay endpoint can be referred to as a primary readout, because this assay has produced multiple assay endpoints where this one serves a signaling function. To generalize the intended target to other relatable targets, this assay endpoint is annotated to the cell adhesion molecules intended target family, where the subfamily is MHC Class II.
# The levels of cell surface (or secreted, indicated by the prefix "s") biomarker endpoints were measured by ELISA. Overt cytotoxicity to cells in confluent adherent cultures (all systems other than the BT system) was assessed by measuring total protein levels using sulforhodamine B (SRB) staining in parallel cultures at the time of biomarker measurements, indicated as SRB endpoints. For proliferation assays for adherent cell types, individual cell types are cultured at sub-confluence and relative cell numbers quantified by SRB staining at time points optimized for each system (48 h: 3C and CASM3C systems; 72 h: BT and HDF3CGF systems; 96 h: SAg system). SRB was performed by staining cells with 0.1% SRB after fixation with 10% TCA and reading wells at 560 nm.Viability and proliferation of PBMC (T cells) was quantified by Alamar Blue reduction for the SAg and BT systems. For PBMC viability (referred to as PBMC Cytotoxicity within the assay endpoint names), cells were plated (75,000/well in a 96-well plate) and then chemical samples added for 1 h before addition of activators, SEB and TSST-1 (20 ng/mL final concentration each). Cells were incubated for 90 h. Then, Alamar Blue (20 uL/well) (Invitrogen, Cat DAL1100) was added for 6 h, and the plates were read with a fluorescence microplate reader at 546/580 nm (excitation/emission). For PBMC proliferation, cells were plated and activated as above but incubated for only 16 h prior to addition of Alamar Blue. Plates were read after 6 h.
SMILES,outcome,AC50
c1ccc2c(c1)ccc1ccccc12,inactive,
C#C[C@]1(O)CC[C@H]2[C@@H]3CCC4=CC(=O)CC[C@@H]4[C@H]3CC[C@@]21C,,7.59 µM (active)
COCC(C)O (stereo not given),inactive,
CC(C)CCCCCCOC(=O)CCCCC(=O)OCCCCCCC(C)C,inactive,
CCCCCCCC(=O)O,inactive,
CC[C@H](C)[C@@H](C(=O)O)n1sc2ccccc2c1=O,inactive,
CCCCCCCCCCCCc1ccccc1S(=O)(=O)O,inactive,
Cc1cc(CCN2CCN(c3nsc4ccccc34)CC2)cc2c1NC(=O)CC2(C)C,,10.9 µM (active)
NCC(F)(F)C(F)(F)C(F)(F)C(F)(F)C(F)(F)C(F)(F)C(F)(F)F,inactive,
CCCCCCCCCCCCCCCS(=O)(=O)Oc1ccccc1,inactive,
NC(=O)N1C(=O)C(C(=O)c2cc(Cl)cs2)c2cc(F)c(Cl)cc21 (stereo not given),,13.4 µM (active)
OCCC(F)(F)C(F)(F)C(F)(F)C(F)(F)C(F)(F)C(F)(F)F,inactive,46.1 µM (active) and 42.1 µM (active)
CN(C)C=O,inactive,
CCCOc1sc(C(=O)N2CCC(c3cc(CN)ccc3F)CC2)c(C)c1Br,,7.77 µM (active)
COCC(C)OCC(C)O (stereo not given),inactive,
CCC(=C(c1ccc(O)cc1)c1ccc(OCCN(C)C)cc1)c1ccccc1,,8.28 µM (active)
CN1CCC[C@H]1c1cccnc1,inactive,
NC(=O)N(O)[C@@H]1C=C[C@H](Oc2cccc(Oc3ccc(F)cc3)c2)C1,inactive,
CC[C@H](c1ccc(O)cc1)[C@@H](CC)c1ccc(O)cc1,,20.9 µM (active)
Nc1cccc2c(N)cccc12,inactive,

SMILES,outcome,AC50
Cc1cc(C)c(O)c(C)c1,inactive,
CCc1nn(C2CCCCC2)c2cc(C3(C#N)CCC(C(=O)O)CC3)ccc12 (stereo not given),,20 µM (active)
CC(=O)NC1(c2cccc(F)c2)CCN(CC[C@@]2(c3ccc(Cl)c(Cl)c3)CN(c3ccccc3)C(=O)CO2)CC1,,24.9 µM (active)
CCN(CC)CCNc1ccc(CNC=O)c2sc3ccc(OC)cc3c(=O)c12,,13.4 µM (active)
COc1ccc([N+](=O)[O-])cc1N,inactive,
CC(=O)CC(C)(C)O,inactive,
CC1=C(/C=C/C(C)=C/C=C/C(C)=C/C(=O)O)C(C)(C)CCC1,,19.6 µM (active)
CCCCCCC(=O)O,inactive,
c1ccc2cc3c(ccc4ccccc43)cc2c1,inactive,
O=[N+]([O-])c1ccc(O)cc1,inactive,
Cc1oc(-c2ccccc2)nc1CCOc1ccc(C[C@H](Nc2ccccc2C(=O)c2ccccc2)C(=O)O)cc1,,28.5 µM (active)
CCCCCCCCCCCCCC[N+](C)(C)C,,2.1 µM (active)
CCCCC(CC)COC(=O)CCCCC(=O)OCc1ccccc1 (stereo not given),inactive,
O=C(O)c1ccccc1C(c1ccc(O)cc1)c1ccc(O)cc1,inactive,
CCCCC(CC)COC(=O)CCCCC(=O)OCC(CC)CCCC (stereo not given),inactive,
N#C[C@@H]1CC(F)(F)CN1C(=O)CNC1CC2CCC(C1)N2c1ncccn1 (stereo not given in full),,2.58 µM (active)
CCC(C)(C)C1CCC(O)CC1 (stereo not given),inactive,
CC(C)(C)CC(C)(C)c1ccc(O)c(-n2nc3ccccc3n2)c1,inactive,
CCOC(=O)CC(O)(CC(=O)OCC)C(=O)OCC,inactive,

# Reference: PubChem BioAssay (EPA / NIEHS)
